Consider 15 molecules from PubChem BioAssay (NCI).

Several values for one entry are separate records, joined by “and”; a condition that tells them apart may be missing. Identical values can stand only once. Compounds without any hit were thinned out: in the full panel of roughly 83,000, 20% have a hit.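 Results are percent growth after 48 hours of single-concentration exposure. 100 means growth as in untreated cells, lower positive values show inhibition; negative values down to -100 show cell death.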 Activity calls are given as the source filed them. Rule for the calls: active = growth percent below 10; inactive = the rest.

Test systems include DU-145 prostate; K-562 leukemia; MALME-3M melanoma; MDA-MB-231 breast; RXF 393 renal; SF-268 CNS; SF-295 CNS; SF-539 CNS; UACC-257 melanoma; M14 melanoma.
Common to all, as to test: NCI-60 one-dose screen, 48 h (100 = growth as untreated, 0 = no growth, -100 = all killed)
Details in all cases: 10 µM unless noted

Take `CC1=C(/C=C/C(C)=C/C=C/C(C)=C/C(=O)O)C(C)(C)CCC1`: the growth in the assay on DU-145 prostate was 103% (inactive) and 83.3% (inactive); in the assay on K-562 leukemia, 108% (inactive) and 89.5% (inactive); in the assay on MALME-3M melanoma it was 69.1% (inactive) and 35.6% (inactive) and 70.6% (inactive); in the assay with MDA-MB-231 breast, 78.1% (inactive) and 82.2% (inactive) and 85.1% (inactive); in the assay on RXF 393 renal, 94.2% (inactive) and 89.6% (inactive) and 91.3% (inactive); in the assay on SF-268 CNS, 91.7% (inactive) and 92.9% (inactive) and 101% (inactive). Further, the growth with SF-295 CNS was 69.3% (inactive) and 88.1% (inactive) and 114% (inactive); with SF-539 CNS, 88.7% (inactive) and 62.2% (inactive) and 86.1% (inactive); in the assay with UACC-257 melanoma, 94.7% (inactive) and 82.5% (inactive) and 93.9% (inactive); with M14 melanoma, 109% (inactive) and 95.3% (inactive) and 91.5% (inactive).
As for `c1ccc(NCc2ccc3c(c2)OCO3)cc1`, the growth in the assay with DU-145 prostate was 111% (inactive) and 108% (inactive); with K-562 leukemia, 105% (inactive) and 98.7% (inactive); with MALME-3M melanoma, 106% (inactive) and 119% (inactive); in the assay on MDA-MB-231 breast, 100% (inactive) and 106% (inactive); in the assay on RXF 393 renal, 104% (inactive) and 95.2% (inactive); with SF-268 CNS, 99.1% (inactive) and 99.4% (inactive). Besides, the growth in the assay on SF-295 CNS is 105% (inactive); with SF-539 CNS, 102% (inactive) and 91.4% (inactive); in the assay with UACC-257 melanoma, 101% (inactive) and 97.5% (inactive); in the assay with M14 melanoma, 101% (inactive).
For the molecule `COc1ccc(NC(=S)Nc2ccccn2)cc1`, the growth in the assay with DU-145 prostate is 93% (inactive); with K-562 leukemia, 87.1% (inactive); in the assay with MALME-3M melanoma, 80.6% (inactive); in the assay with MDA-MB-231 breast, 99% (inactive); in the assay on RXF 393 renal it was 121% (inactive); in the assay with SF-268 CNS it was 90.7% (inactive). The growth with SF-295 CNS was 94.6% (inactive); in the assay with SF-539 CNS, 109% (inactive); with UACC-257 melanoma, 104% (inactive); with M14 melanoma it was 106% (inactive).
As to `O=C1NC(=O)C2(CCc3ccccc32)N1` (stereo not given), the growth with DU-145 prostate is 123% (inactive) and 102% (inactive); in the assay on K-562 leukemia it was 116% (inactive) and 83.6% (inactive); with MALME-3M melanoma, 97% (inactive) and 96.7% (inactive); in the assay with MDA-MB-231 breast it was 106% (inactive) and 97.2% (inactive); with RXF 393 renal, 95.3% (inactive); in the assay with SF-268 CNS, 99% (inactive) and 107% (inactive). In addition, the growth in the assay with SF-295 CNS is 96.5% (inactive) and 96% (inactive); in the assay with SF-539 CNS, 90% (inactive) and 105% (inactive); in the assay on UACC-257 melanoma it was 107% (inactive) and 86.1% (inactive); in the assay on M14 melanoma it was 107% (inactive) and 96.5% (inactive).
Take `NC(=O)C1CC2C=CC1C2` (stereo not given): the growth is 114% (inactive) and 115% (inactive) in the assay with DU-145 prostate; 103% (inactive) and 93.9% (inactive) in the assay on K-562 leukemia; 69.2% (inactive) and 124% (inactive) in the assay on MALME-3M melanoma; 101% (inactive) and 99.1% (inactive) with MDA-MB-231 breast; 108% (inactive) and 89.7% (inactive) in the assay on RXF 393 renal; 118% (inactive) and 108% (inactive) in the assay on SF-268 CNS. Also, the growth in the assay with SF-295 CNS is 113% (inactive) and 95.2% (inactive); in the assay with SF-539 CNS it was 95.2% (inactive) and 112% (inactive); in the assay with UACC-257 melanoma, -24.1% (active); in the assay with M14 melanoma it was 106% (inactive) and 87.4% (inactive).
For `COC(=O)[C@H]1CCCN1C(=O)C1CCCN1C(=O)[C@@H](Cc1ccccc1)NC(=S)Nc1cc(C(F)(F)F)cc(C(F)(F)F)c1` (stereo not given in full), the growth in the assay with DU-145 prostate is 117% (inactive) and 91.4% (inactive); with K-562 leukemia, 103% (inactive) and 65.2% (inactive); in the assay on MALME-3M melanoma it was 109% (inactive) and 98.8% (inactive); in the assay with MDA-MB-231 breast, 95.9% (inactive) and 75.4% (inactive); with RXF 393 renal it was 108% (inactive) and 84.8% (inactive); in the assay with SF-268 CNS it was 105% (inactive) and 86.9% (inactive). Moreover, the growth with SF-295 CNS is 89.4% (inactive); in the assay with SF-539 CNS, 102% (inactive) and 96.1% (inactive); with UACC-257 melanoma, 108% (inactive) and 95.4% (inactive); in the assay with M14 melanoma it was 113% (inactive) and 105% (inactive).
Take `O=C(Oc1cccc(OC(=O)c2ccccc2)c1)c1ccccc1`: the growth is 111% (inactive) and 105% (inactive) in the assay with DU-145 prostate; 79.3% (inactive) and 88.5% (inactive) in the assay with K-562 leukemia; 119% (inactive) and 110% (inactive) in the assay with MALME-3M melanoma; 96.2% (inactive) and 107% (inactive) in the assay with MDA-MB-231 breast; 121% (inactive) with RXF 393 renal; 92% (inactive) and 94.7% (inactive) in the assay on SF-268 CNS. Moreover, the growth was 103% (inactive) and 99% (inactive) in the assay on SF-295 CNS; 96.8% (inactive) and 96.1% (inactive) in the assay with SF-539 CNS; 111% (inactive) in the assay with UACC-257 melanoma; 116% (inactive) and 99.4% (inactive) in the assay with M14 melanoma.
As to `CCOc1ccc2nc3cc(N)ccc3c(N)c2c1`, the growth in the assay with DU-145 prostate is 64.2% (inactive) and 67.6% (inactive); with K-562 leukemia, 113% (inactive) and 57.9% (inactive); with MALME-3M melanoma it was -18.6% (active) and -14.8% (active); in the assay with MDA-MB-231 breast, 86.5% (inactive); in the assay with RXF 393 renal it was 55.5% (inactive) and 43.2% (inactive); in the assay on SF-268 CNS, -39.5% (active) and -36.7% (active). Further, the growth in the assay on SF-295 CNS was 30.4% (inactive) and 16.5% (inactive); with SF-539 CNS it was 34.9% (inactive) and 31.7% (inactive); with UACC-257 melanoma, 62.3% (inactive) and 67.3% (inactive); with M14 melanoma it was 90.3% (inactive) and 75.8% (inactive).
Regarding `CC(C)Cc1ccc(C(C)C(=O)NCc2ccc(Cn3c(=O)sn(CCCCl)c3=O)cc2)cc1` (stereo not given), the growth in the assay with DU-145 prostate was 95% (inactive) and -78% (active); in the assay with K-562 leukemia, 2.16% (active); in the assay on MALME-3M melanoma, 110% (inactive) and -74.2% (active); in the assay on MDA-MB-231 breast, 104% (inactive) and -77.2% (active); with RXF 393 renal it was -94.2% (active); in the assay on SF-268 CNS it was 84.8% (inactive) and -40.3% (active). The growth was 97.9% (inactive) and 53.7% (inactive) in the assay on SF-295 CNS; 104% (inactive) and -90.3% (active) in the assay with SF-539 CNS; 94.4% (inactive) and -21.2% (active) in the assay on UACC-257 melanoma; 94% (inactive) and -58.1% (active) with M14 melanoma.
Regarding `CC(=O)Nc1cc(S(=O)(=O)O)cc2cc(S(=O)(=O)O)c(N=Nc3ccccc3)c(O)c12`, the growth in the assay on DU-145 prostate was 118% (inactive) and 114% (inactive); in the assay on K-562 leukemia, 107% (inactive) and 84.6% (inactive); with MALME-3M melanoma it was 110% (inactive) and 99.4% (inactive); with MDA-MB-231 breast, 100% (inactive) and 104% (inactive); in the assay on RXF 393 renal, 107% (inactive) and 113% (inactive); with SF-268 CNS it was 107% (inactive) and 100% (inactive). For the same molecule, the growth in the assay on SF-295 CNS was 105% (inactive) and 110% (inactive); in the assay with SF-539 CNS, 105% (inactive); in the assay on UACC-257 melanoma it was 115% (inactive) and 94.5% (inactive); in the assay on M14 melanoma, 103% (inactive) and 97.8% (inactive).
Regarding `CC(=O)c1ccccc1O`, the growth with DU-145 prostate was 112% (inactive) and 107% (inactive) and 116% (inactive); in the assay on K-562 leukemia, 94.9% (inactive) and 95% (inactive) and 107% (inactive); with MALME-3M melanoma, 101% (inactive) and 95% (inactive) and 114% (inactive); in the assay on MDA-MB-231 breast, 108% (inactive) and 99.3% (inactive) and 110% (inactive); in the assay with RXF 393 renal it was 101% (inactive) and 117% (inactive) and 129% (inactive); in the assay with SF-268 CNS, 108% (inactive) and 99.6% (inactive) and 113% (inactive). Further, the growth in the assay on SF-295 CNS is 108% (inactive) and 101% (inactive) and 105% (inactive); with SF-539 CNS it was 95.3% (inactive) and 103% (inactive) and 141% (inactive); with UACC-257 melanoma, 109% (inactive) and 89.4% (inactive) and 96.1% (inactive); with M14 melanoma, 104% (inactive) and 98.3% (inactive) and 100% (inactive).
Turning to `CCOC(=O)c1c(C)oc(C)c(C(=O)OCC)c1=O`, the growth was 118% (inactive) and 110% (inactive) in the assay with DU-145 prostate; 102% (inactive) and 87% (inactive) with K-562 leukemia; 133% (inactive) and 100% (inactive) in the assay on MALME-3M melanoma; 109% (inactive) and 108% (inactive) in the assay with MDA-MB-231 breast; 104% (inactive) and 117% (inactive) in the assay with RXF 393 renal; 102% (inactive) and 104% (inactive) with SF-268 CNS. Further, the growth in the assay with SF-295 CNS is 133% (inactive) and 105% (inactive); with SF-539 CNS, 102% (inactive) and 92.8% (inactive); with UACC-257 melanoma, 102% (inactive) and 107% (inactive); in the assay on M14 melanoma it was 98.8% (inactive).
As for `O=[N+]([O-])c1ccc(-n2[nH]nnc2=S)cc1`, the growth was 112% (inactive) with DU-145 prostate; 102% (inactive) in the assay with K-562 leukemia; 89.2% (inactive) with MALME-3M melanoma; 93.6% (inactive) with MDA-MB-231 breast; 166% (inactive) with RXF 393 renal; 98.3% (inactive) with SF-268 CNS. Besides, the growth is 95.2% (inactive) in the assay on SF-295 CNS, 104% (inactive) in the assay with SF-539 CNS, 113% (inactive) in the assay with UACC-257 melanoma and 109% (inactive) in the assay with M14 melanoma.
On to `CN(C)c1ccc2nc3ccc(N)cc3[n+](-c3ccccc3)c2c1`, for which the growth with DU-145 prostate was 46.7% (inactive) and 2.32% (active); in the assay on K-562 leukemia, 9.29% (active) and 18.5% (inactive); with MALME-3M melanoma, 4.82% (active) and -9.23% (active); in the assay on MDA-MB-231 breast, 51.6% (inactive) and 15.7% (inactive); in the assay on RXF 393 renal, 65.6% (inactive) and 73.1% (inactive); in the assay on SF-268 CNS it was 30.3% (inactive) and 7.92% (active). For the same molecule, the growth with SF-295 CNS is 29% (inactive) and -39.8% (active); with SF-539 CNS, 19.8% (inactive) and -29.8% (active); with UACC-257 melanoma, -12.2% (active) and -21% (active); in the assay on M14 melanoma it was 40.8% (inactive) and 15% (inactive).
In the case of `S=C(S)N1CCCC1`, the growth is 105% (inactive) and 128% (inactive) in the assay on DU-145 prostate; 39.6% (inactive) and 76.5% (inactive) with K-562 leukemia; 96.1% (inactive) and 99.7% (inactive) in the assay with MALME-3M melanoma; 92.3% (inactive) and 125% (inactive) in the assay with MDA-MB-231 breast; 112% (inactive) and 125% (inactive) in the assay with RXF 393 renal; 97% (inactive) and 116% (inactive) with SF-268 CNS. Also, the growth with SF-295 CNS was 112% (inactive) and 103% (inactive); in the assay with SF-539 CNS it was 110% (inactive) and 128% (inactive); with UACC-257 melanoma, 96.5% (inactive) and 92.6% (inactive); with M14 melanoma, 93.8% (inactive) and 101% (inactive).
